Data taken from PubChem BioAssay (EPA / NIEHS).
“And” between values parts separate entries of the source, which are not always exact repeats. Equal values may be shown once. The source made the active and inactive calls. Rule for the calls: active = hit-call score of the fitted dose curve at least 0.9, where 1 is the maximum; inconclusive = response in the unintended direction; inactive = score below 0.9.

These compounds were tested on rat CYP2B1, gene 24300 (assay: NVS_ADME_rCYP2B1: NovaScreen (NVS) CYP450-related Enzyme Activity (ADME) Assay for rat CYP2B1 (AID 2283117)).
Procedure: NVS_ADME_rCYP2B1 is a biochemical, single-readout assay that uses extracted gene-proteins in a cell-free assay. Measurements were taken 0.75 hour after chemical dosing in a 96-well plate.NVS_ADME_rCYP2B1 is one of one assay component(s) measured or calculated from the NVS_ADME_rCYP2B1 assay. It is designed to make measurements of enzyme activity, a form of enzyme reporter, as detected with fluorescence intensity signals by Fluorescence technology.Data from the assay component NVS_ADME_rCYP2B1 was analyzed into 1 assay endpoint. This assay endpoint, NVS_ADME_rCYP2B1, was analyzed in the positive analysis fitting direction relative to Acetonitrile as the negative control and baseline of activity. Using a type of enzyme reporter, loss-of-signal activity can be used to understand changes in the enzymatic activity as they relate to the gene Cyp2b1. Furthermore, this assay endpoint can be referred to as a primary readout, because this assay has produced multiple assay endpoints where this one serves a enzymatic activity function. To generalize the intended target to other relatable targets, this assay endpoint is annotated to the cyp intended target family, where the subfamily is xenobiotic metabolism.
Binding assays used specific radioligands (tritiated, iodinated) with non-radioactive competitive displacement ligands in agonist or antagonist protocols (as indicated) and various reference compounds and inhibitors to titrate specific binding to receptors and transporters. Most enzyme assays (CYPs, kinases, phosphatases, proteases, HDACs) used recombinant protein and specific substrates (fluorescence mostly, some colorimetric and radioactive) and inhibitors, followed by a biochemical separation of substrate and product. All assays for the biochemical HTS were initially run in duplicate at a single concentration (10 uM for CYP450 assays and 25 uM for all others). Assay-chemical combinations meeting a pre-defined threshold (e.g., 30% inhibition and other criteria defined below) were then run in singleton concentration-response format with maximum concentration of 20 uM for CYPs and 50 uM for all others. Each assay was run with positive and negative controls, and concurrent controls on every plate. The follow-up (secondary) screen tested active chemical-pairs in concentration series, as well as a few additional assays not tested in the primary screen, some selected negative inactives, and several cases re-run in the concentration series for confirmatory purposes.
With `COP(=S)(OC)SCn1nnc2ccccc2c1=O` the AC50 was 3.35 µM (active). With `CCNC(=O)NC(=O)C(C#N)=NOC` the outcome was “inactive”. For `CCCCC(O)(Cn1cncn1)c1ccc(Cl)cc1Cl` (stereo unspecified), the AC50 was 0.0547 µM (active). With `CC1(C)CCC(=Cc2ccc(Cl)cc2)C1(O)Cn1cncn1` (stereo unspecified) the AC50 was 1.84 µM (active). For `N#Cc1c(Cl)cccc1Cl`, the outcome was “inactive”. In the case of `COP(=S)(OC)Oc1ccc([N+](=O)[O-])c(C)c1`, the AC50 is reported as 1.17 µM (active). For `CCCCC(C#N)(Cn1cncn1)c1ccc(Cl)cc1` (stereo unspecified), the AC50 was 1.64 µM (active). `CCCN(CC)CC1COC2(CCC(C(C)(C)C)CC2)O1` (stereo unspecified) was tested, and the outcome was “inactive”. With `CC(C)(C)C(=O)C(Oc1ccc(Cl)cc1)n1cncn1` (stereo unspecified) the AC50 was 549 nM (active) and 1.69 µM (active). `CCNP(=S)(OC)O/C(C)=C/C(=O)OC(C)C` (stereo unspecified) was tested, and the AC50 was 1.45 µM (active). For `CC(C)C1(C)N=C(c2ncccc2C(=O)O)NC1=O` (stereo unspecified), the outcome was “inactive”.
